Screening results as filed in PubChem.
HP1b chromo inh – HP1-beta chromodomain-methylated histone interaction inhibition; Potency, µM (series often up to 114 µM), for inactives: top-dose activity change, negative = inhibition, most hits filed as inhibitors; AlphaScreen HP1-beta / biotin-H3K9me3 peptide binding; 390,000 compounds, 0.56% hits; also: nearly all actives have a fitted effect of over 70% in size
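AlphaScreen: HP1-beta (50 nM) preformed 30 min with biotin-H3(1-18)K9me3 peptide (50 nM) in PBS pH 7.4, 0.01% Tween-20. Compound added for 30 min at RT, then streptavidin donor/nickel chelate acceptor beads (10 ug/mL) for 30 min.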
JMJD2A Tudor inh – JMJD2A Tudor domain (human) inhibition; AlphaScreen JMJD2A-Tudor / H3K4me3 peptide binding; Potency, µM (series often up to 114 µM), inactives show at the top dose activity change, negative = inhibition, actives largely listed as inhibitors; 390,000 compounds, 4.4% hits; AID 504339; also: % is scaled to controls: 0 for no effect and ±100 for the full control effect; nearly all actives have a fitted effect of over 50% in size
Target sequence (O75164 whole entry, looked up, the tested form may be a part): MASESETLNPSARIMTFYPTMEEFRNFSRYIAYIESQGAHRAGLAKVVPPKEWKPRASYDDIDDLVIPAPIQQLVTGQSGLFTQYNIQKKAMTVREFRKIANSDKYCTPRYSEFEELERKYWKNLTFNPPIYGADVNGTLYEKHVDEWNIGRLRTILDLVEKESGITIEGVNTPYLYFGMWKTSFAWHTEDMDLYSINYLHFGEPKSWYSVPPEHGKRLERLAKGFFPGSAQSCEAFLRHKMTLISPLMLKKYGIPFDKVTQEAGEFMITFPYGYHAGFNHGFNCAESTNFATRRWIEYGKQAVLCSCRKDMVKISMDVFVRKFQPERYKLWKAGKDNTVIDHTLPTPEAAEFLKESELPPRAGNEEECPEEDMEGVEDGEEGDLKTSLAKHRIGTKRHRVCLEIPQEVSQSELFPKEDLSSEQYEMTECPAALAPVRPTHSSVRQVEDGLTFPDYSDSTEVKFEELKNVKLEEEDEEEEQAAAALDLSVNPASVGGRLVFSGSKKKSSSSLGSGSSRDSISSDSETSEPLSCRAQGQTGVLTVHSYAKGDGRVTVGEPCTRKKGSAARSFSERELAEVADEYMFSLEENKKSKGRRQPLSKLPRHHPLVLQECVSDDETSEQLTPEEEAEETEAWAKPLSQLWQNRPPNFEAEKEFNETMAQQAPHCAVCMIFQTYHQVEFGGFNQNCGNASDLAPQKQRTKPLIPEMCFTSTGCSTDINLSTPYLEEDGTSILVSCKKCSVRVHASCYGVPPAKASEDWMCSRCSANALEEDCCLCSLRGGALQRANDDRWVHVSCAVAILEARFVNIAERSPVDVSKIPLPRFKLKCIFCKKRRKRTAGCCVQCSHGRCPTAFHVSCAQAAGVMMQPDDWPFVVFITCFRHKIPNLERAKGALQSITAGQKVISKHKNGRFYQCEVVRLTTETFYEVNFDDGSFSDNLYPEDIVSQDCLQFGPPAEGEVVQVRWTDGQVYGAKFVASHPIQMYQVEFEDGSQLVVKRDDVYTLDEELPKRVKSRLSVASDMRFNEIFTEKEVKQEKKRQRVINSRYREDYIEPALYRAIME
G9a block – blocks human histone lysine methyltransferase G9a | G9a H3K9 monomethylation, AlphaScreen, 2 h | Potency, µM (series often up to 102 µM), for inactives: top-dose activity, negative = inhibition, usual class: inhibitors | 350,000 compounds, 8.8% hits | AID 504332; also: % is scaled to controls: 0 for no effect and ±100 for the full control effect; nearly all actives have a fitted effect of over 75% in size
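G9a (20 nM) was preincubated 15 min with compound, then reacted 2 h at room temperature with 500 nM biotin-H3K9 peptide and 20 µM SAM. Monomethyl-H3K9 detected by AlphaScreen using anti-H3K9me1 antibody.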
BAZ2B block – blocks human BAZ2B; AlphaScreen BAZ2B-H3K14Ac peptide displacement; 360,000 compounds, 4.4% hits; AID 504333; Potency, µM (doses to about 114 µM), for inactives: top-dose activity change, negative = inhibition, usual class: inhibitors; also: % is scaled to controls: 0 for no effect and ±100 for the full control effect; nearly all actives have a fitted effect of over 60% in size
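Complex of BAZ2B and biotin-H3K14Ac (50 nM apiece) forms over 30 min at RT, then faces library compounds up to 110 uM for another 30 min; AlphaScreen beads added, 20 min dark incubation, luminescence read.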
Sfp inh – blocks B. subtilis Sfp PPTase activity | Potency, µM, for inactives: largest response in the series, negative = inhibition, hits mostly inhibitors | AID 1490 | Biochemical Sfp PPTase activity, qHTS | Q9F4F7 | 310,000 compounds, 3.5% hits;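 also: the enzyme is Sfp with the accession as filed and its product quenches rhodamine fluorescence; 0% = enzyme reaction without inhibitor and -100% = no enzyme wells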
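Fluorescence-quenching assay with 15 nM Sfp, 5 uM rhodamine-CoA and 12.5 uM BHQ-2-labelled ybbR peptide in pH 7.6 Hepes/MgCl2 buffer. Enzyme was pre-incubated with compound for 15 min at room temperature. Rate was taken from the 30-min fluorescence change (525/598 nm).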
* marks the source's active call; other numbers are inactive results; ? = inconclusive; · = no result given; ! = not active in a repeat; [ ] = another dose, or the depositor's remark. The list is not random: actives were taken first. Their share in the collection is about 12%. Calls follow the shape of the dose curve; as a rule, active = well fitted curve in the direction sought with a large enough effect; inconclusive = small, poorly fitted or top-dose-only effect, or another doubt; inactive = no such curve, though single readings can be large; an effect the other way counts as inactive or inconclusive. Potency is read from the fitted curve at half-maximal effect.

SMILES	HP1b chromo inh	JMJD2A Tudor inh	G9a block	BAZ2B block	Sfp inh
O[C@H]1[C@H]2c3cc4c(cc3CN3CCC(=C[C@@H]1O)[C@H]23)OCO4	·	·	?	·	3.7%
C/C(=N\O)C1(C)N(O)C(C)(C)C(c2ccco2)=[N+]1[O-] (configuration not stated)	43.1%	-5.1%	40.7%[59 µM]	-2.0%	13.8%
N#Cc1nc(-c2ccco2)oc1N1CCN(Cc2ccccc2)CC1	-24.4%	?	?	50.1µM*	-3.9%
Cc1ccc(OCC(=O)N(c2ccc(C)cc2)S(=O)(=O)c2ccc(Cl)cc2)cc1	41.8%	-6.9%	17.4%[59 µM]	2.0%	·
CC(C)Cc1nnc(NC(=O)CN2C(=O)c3ccccc3C2=O)s1	-16.5%	-8.6%	25.1µM*	-31.4%	22.4µM*
Cc1ccc(NC2CCCN(C(=O)c3cn(C)c4ccccc34)C2)cc1C (configuration not stated)	-14.1%	25.1µM*	?	?	-7.0%
Cc1ccc(Nc2ccc(N3CCN(C(=O)c4ccc([N+](=O)[O-])cc4)CC3)nn2)cc1	13.2%	-20.8%	-26.0%[59 µM]	-22.3%	·
Cc1ccc(S(=O)(=O)OCC2CN3C(CCC(C)C3c3ccc(Br)cc3)C(=O)O2)cc1 (configuration not stated)	·	·	·	·	31.0%
COc1ccc2[nH]cc(C(=O)CNc3nc(C)cs3)c2c1	-0.9%	-4.6%[11.4 µM]	?	50.1µM*	-8.5%
CC(c1n[nH]c(=S)n1Cc1ccccc1)N(C)C (configuration not stated)	-12.3%	?	10µM*	-8.3%	89.1µM*
COc1ccc(-c2oc3ccc(-c4cc(OC)c(OC)c(OC)c4)cc3c2C#Cc2ccccn2)cc1	82.8%	30.7%	·	·	·
C=C(COC)C1=CCC(C(=O)OC)(C(=O)OC)[C@@H](C[N+](=O)[O-])c2ccccc21	·	·	·	·	-28.6%
O=c1cc(CO)oc(C(Nc2ccccn2)c2ccccc2F)c1O (configuration not stated)	?	22.4µM*	·	·	·
COc1cc2cnc(-c3ccccc3)c(-c3cccc(C(F)(F)F)c3)c2cc1OC	19.3%	-34.0%	4.6%[0.501 µM]	56.2µM*	·
Fc1cccc(NC(=S)NNc2ccccc2)c1	?	56.2µM*	50.1µM*	39.8µM*	1.9%
O=C(O)c1cc(N/N=C/c2ccc(OCc3ccccc3)cc2)ccc1Cl	16.9%	-19.6%	22.4µM*	?	-6.7%
COc1cc2c(cc1OC)C1C(=O)c3ccc4c(c3OC1CO2)C=CC(C)(C)O4 (configuration not stated)	·	·	-41.4%[2.33 µM]	·	-18.9%
CCOC(=O)c1ccc(Nc2c(-c3ccc(N(C)C)cc3)nc3nc[nH]n23)cc1	-15.5%	-33.7%	15.8µM*	?	·
Cc1cccc(NC(=S)NNC(=O)Cc2ccccc2)c1	12.5%	-4.8%	15.8µM*	0.7%	20.7%
Cc1ccc(S(=O)(=O)NN2C(=O)/C(=C/c3ccc(F)cc3)SC2=S)cc1	11.6%	-19.1%	-8.2%	-26.8%	5.8%
O=C(CSc1nnc(Cn2c(=O)sc3ccccc32)n1-c1ccccc1)N1CCCC1	55.4%	-7.1%	-10.3%[59 µM]	-1.1%	16.4%
Oc1cccc2ccc(Nc3ccccn3)nc12	29.2%	17.8µM*	?	5.01µM*	-5.2%
COc1cc(C(=O)Nc2scc(-c3ccccc3)c2C(=O)O)cc(OC)c1OC	27.5%	-18.2%	·	0.2%	13.9%
COc1ccc(N2CCN(S(=O)(=O)c3ccc(OC)c(C(=O)N4CCCC4)c3)CC2)cc1	11.1%	-6.0%	79.4µM*	-5.6%	5.6%
CCOC(=O)N1CCN(C(=O)Cc2ccccc2[N+](=O)[O-])CC1	16.9%	-12.6%	25.3%	-17.9%	19.1%
SMILES	HP1b chromo inh	JMJD2A Tudor inh	G9a block	BAZ2B block	Sfp inh
COc1ccc(-c2n[nH]c(=S)n2CC(C)C)cc1	6.6%	3.98µM*	1µM*	-0.5%	3.0%
COc1ccccc1CNCC(c1ccccc1)c1ccccc1	·	·	39.8µM*	50.1µM*	-9.6%
Cc1[nH]c2ccccc2c1/C=N\NC(=O)CNc1ccc2c(c1)OCO2	?	?	10µM*	44.7µM*	-17.9%
COc1cccc(C(=O)Nc2ccc3nc4n(c(=O)c3c2)CCCC4)c1	27.4%	6.5%	22.1%	2.7%	20.1%
CCN(CC)c1ccc(NC(=O)c2ccccc2F)cc1	-14.3%	?	?	44.7µM*	-16.2%
CCOC(=O)c1c(/N=C/c2cccc([N+](=O)[O-])c2O)sc2c1CCC2	?	?	·	?	17.8µM*
COC(=O)c1c(NC(=O)C(=O)N2CCCC2)sc2c1CC(C)(C)OC2	64.6%	-5.3%	34.4%	-0.3%	2.0%
Cc1ccc(CNC(=O)CCCCCn2c(=O)c3sccc3n(CC(=O)N3CCCCC3C)c2=O)cc1 (configuration not stated)	44.5%	8.5%	-1.8%[59 µM]	-0.2%	·
Nc1nc2c(ncn2-c2ccccc2)c(=O)[nH]1	29.4%	0.0%	·	·	·
COc1ccc2nc(NNC(=O)c3cc(=O)c4ccccc4o3)sc2c1	?	56.2µM*	8.91µM*	50.1µM*	12.6µM*
Cc1ccc(C(=O)CSc2ncnc3ccccc23)o1	-2.1%	-4.2%	25.1µM*	-20.0%	?
Cc1cc(Cl)ccc1Nc1ncnc2onc(C)c12	30.4%	4.2%	3.1%[59 µM]	13.9%[57.1 µM]	·
Cc1csc(N2CCN(c3cc4c(cc3Cl)nc(-c3ccncc3)n4CCCN3CCCC3)CC2)n1	3.4%	56.2µM*	10µM*	?	?
O=S(=O)(NCc1ccccn1)c1cccc2nsnc12	27.0%	?	20µM*	?	-15.8%
COc1ccc(-c2noc(N3CCC(C(=O)Nc4cccc(C)c4C)CC3)n2)cc1	26.4%[57 µM]	-0.6%	-3.5%[59 µM]	10.6%	·
Cc1cc(NS(=O)(=O)c2ccc(NC(=O)COc3ccc(Cl)c(C)c3)cc2)no1	16.7%	-13.6%	-12.9%	-2.0%	13.7%
COc1ccc(CCNC2CC(=O)N(CCc3ccccc3)C2=O)cc1 (configuration not stated)	15.4%	-6.5%	6.4%[12.7 µM]	2.6%	-10.7%
O=S(=O)(c1ccc(Cl)cc1)N1CCN(c2nc(-c3ccccc3)nc3ccccc23)CC1	31.2%	-14.2%	·	·	·
Cc1ccc(N(C)S(=O)(=O)c2nnc(NC(=O)c3ccco3)s2)cc1	53.3%	?	3.98µM*!	?	32.0%
Cc1ccc(C)c(/C(O)=C2/C(=O)C(=O)N(CCN3CCOCC3)C2c2ccco2)c1 (configuration not stated)	?	79.4µM*	?	22.4µM*	10.2%
c1ccc(C2NCCn3cccc32)cc1 (configuration not stated)	26.4%	?	50.1µM*	?	-13.7%
COCCN(C(=O)Cc1cccs1)c1nnc(-c2ccncc2)s1	4.9%	-24.3%	?	79.4µM*	7.2%
COc1cccc(CNc2nc3ccc(C)cc3n3cnnc23)c1	36.9%	-8.5%	-1.8%	-1.7%	4.8%
Cc1oc2ncn(C)c(=O)c2c1C(=O)NCCCN(Cc1ccccc1)C(C)C	31.8%	0.3%	-1.7%[59 µM]	10.2%[57.1 µM]	·
CCCn1c(NCc2ccc(N(C)C)cc2)nc2ccccc21	-13.6%	?	50.1µM*	?	-9.0%
CN(C(=O)CCl)C1CCCc2ccccc21 (configuration not stated)	25.1%	-19.5%	-21.0%	?	19.4%
